From PubChem
This is one part of a sample in which hits are shown more often than they occur.
mHTT CaM bind = disrupts binding of mutant huntingtin to calmodulin | hit rate 3.6% among 190,000 | AID 1671202 | inhibition, % at 15 µM | AlphaScreen His-mHTT/GST-CaM binding, luminescence | P42858;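 also: 0% = both proteins with DMSO and 100% = one protein alone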
Pf apPOL inh = Pf-apPOL DNA polymerase inhibition | Recombinant Pf-apPOL, molecular beacon fluorescence, 1.5 h | inhibition, % at 10 µM | hit rate 0.25% among 210,000 | AID 1794808
The depositor's hits bear a star; i = inactive; . = no result given; ! = not confirmed by another sample. Rule as the data show it: active = inhibition above about 50%; inactive = the rest.

SMILES	mHTT CaM bind	Pf apPOL inh
O=C(CN1CCC2(CC1)N=C(c1ccccc1)C(=O)N2)NCc1ccccc1Cl	29.0	-6.2
CC(C)(C)c1cc(-c2cc(C(C)(C)C)c(O)c(C(C)(C)C)c2)cc(C(C)(C)C)c1O	.	-5.1
O=S(=O)(N1CCCC1)N1CCN(c2ccccc2F)CC1	-4.3	.
CCc1cccc(C)c1-n1c(CNC(=O)c2ccc(OC)cc2)nnc1SC	4.8	-1.8
Nc1ncnc(Nc2ccccc2N=Cc2ccccc2O)c1[N+](=O)[O-]	16.0	1.1
CCc1ccc(C(O)CN2CCN(c3ccccn3)CC2)cc1 (stereo unspecified)	-1.5	2.6
CC(C)(C)c1[nH]nc2c1C(c1ccco1)C(C#N)=C(N)O2 (stereo unspecified)	1.0	-0.8
Cc1ccc(C(O)CNC(=O)Cc2ccc(Cl)cc2)o1 (stereo unspecified)	-5.2	-1.6
Oc1ccccc1-c1cc(-c2ccccc2F)[nH]n1	.	6.5
COc1ccc(CC(=O)Nc2ccc(N3CCCC3=O)c(OC)c2)cc1OC	-4.4	4.9
Cc1ccccc1CSCc1ccc(C(=O)O)o1	5.0	-6.5
COc1ccccc1OCCCCOc1ccc(C)cc1[N+](=O)[O-]	-27.4	-7.4
O=C(Cn1c(C(F)(F)F)nc2ccccc21)NCc1ccco1	1.0	-0.8
N#Cc1c(-c2ccccc2)cc(-c2ccco2)c(C#N)c1N	55.3*	8.6
O=C1C=CC(=O)C(c2cc(C(F)(F)F)ccc2Cl)=C1	60.0*	-3.0
O=C1CCCC2=C1C(c1cccc([N+](=O)[O-])c1)Nc1ccc(C(=O)c3ccccc3)cc1N2 (stereo unspecified)	56.4*	-8.5
COc1ccccc1C(=O)N1CCN=C1N1CCN(c2cccc(Cl)c2)CC1	48.1	0.0
COc1ccc(N2CC(c3nnc(NC(=O)c4cccc(Cl)c4)o3)CC2=O)cc1 (stereo unspecified)	56.4*	-1.7
NC(=O)c1c(NC(=O)C2=COCCO2)sc2c1CCCCC2	41.5	1.0
Cn1c(/C=C/c2ccccc2)nnc1-c1ccccc1O	-1.1	0.3
CC(=O)N(C1=C(N2CCCCC2)C(=O)c2ccccc2C1=O)c1cccc(F)c1	16.0	-9.7
N#Cc1c(-c2cccs2)cc(-c2ccco2)[nH]c1=O	.	71.5*
N#CCCN(CCc1ccccc1)S(=O)(=O)c1ccc(-c2ccc([N+](=O)[O-])cc2)cc1	2.0	7.2
O=C(Nc1ccc(Nc2ccccc2)cc1)c1ccccc1I	69.6*	-7.9
CCOc1nnc(-c2ccc(C)cc2)c2ccccc12	-11.0	3.4
SMILES	mHTT CaM bind	Pf apPOL inh
CCCN1C(=O)/C(=C\c2nc3ccccc3c(=O)n2CC)c2ccccc21	12.0	-1.5
Cc1ccc(C(=O)N2CCC(CCNS(=O)(=O)c3ccc(C)cc3)CC2)cc1	36.9	-4.2
CCOC(=O)CC1(NC(=O)N2CC3CCCN3c3ccccc32)CCCCC1 (stereo unspecified)	64.4*	-3.3
CCNC(=O)c1cc2c(=O)n3ccccc3nc2n(Cc2ccco2)c1=N	18.0	15.5
O=C(Nc1ccc2c(c1)C(=O)NCC2)c1ccsc1	-6.0	-14.8
Cc1cccc(CNC(=O)c2nn(C)c3c2CN(C(=O)CSc2ccccc2)CC3)c1	66.1*	-6.7
CC1=CC(=O)C(C(C)C)=CC1=NC(=O)c1ccc(C)cc1	60.0*	-1.0
O=C(O)CSc1nnc2n1-c1ccc(Cl)cc1NN2	.	75.8*
N#C/C(=C\c1cn[nH]c1-c1ccccc1)S(=O)(=O)c1ccc(Cl)cc1	89.0*	12.0
COc1cccc(C(=O)NC(c2ccccc2)c2cc(Cl)c3cccnc3c2O)c1 (stereo unspecified)	54.0*	2.0
COc1ccc(NC(=O)C2CC(=O)N(CCc3c[nH]c4ccc(Cl)cc34)C2)c(OC)c1 (stereo unspecified)	76.8*	-2.8
CCOc1ccccc1N1CCN(S(C)(=O)=O)CC1	-4.5	-1.2
N/C(=N\OC(=O)C12CC3CC(CC(C3)C1)C2)c1cccc([N+](=O)[O-])c1	i	-3.4
Cc1cc2c(=O)n(C(C)C(=O)N3CCN(c4cccc(Cl)c4)CC3)ccc2o1 (stereo unspecified)	97.2*	1.3
